According to PubChem BioAssay AID977624 (Broad Institute, 2014):
Hit rate of the full screen: of about 1,800 compounds, fewer than 10 were called active. About 44% were inconclusive and are not listed.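 The calls were made as follows: active = compound lowering the normal-ribosome reporter at least twice as much as the humanized-ribosome reporter, growth loss under a set limit; inconclusive = no clear call, values can overlap the other calls; inactive = the rest.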 These entries were drawn from the full list.

experiment: wild-type E. coli growth inhibition versus h34 humanized strain – h34 mutant RFP, wild-type GFP, cherry-pick, dose response (AID 977624); details: fluorescence, 24 h; series mostly up to 50 µM

outcome, inactive:
Cc1cccc(C)c1Nc1ncnc2ccccc12, Cc1ccc(-c2n[nH]c(S(C)(=O)=O)c2C#N)cc1, C=CCN(c1ccccc1)S(=O)(=O)c1cccc2cccnc12, Cc1nn(Cc2cccc(F)c2)c(C)c1NC(=O)c1c(Cl)cnn1C, COc1ccc(NC(=O)CCC(=O)c2cccs2)cc1S(=O)(=O)Nc1ccc(Cl)cc1, C[C@@H]1CN([C@H](C)CO)C(=O)CCCn2nncc2CO[C@@H]1CN(C)C(=O)Nc1ccc(C(F)(F)F)cc1, COc1ccccc1OCC(=O)Nc1ccc(S(=O)(=O)N2CCCCCC2)cc1, CN(C)CCCN(C(=O)CCSc1ccccc1)c1nc2cc3c(cc2s1)OCO3, CCCC(=O)N(CCc1ccc(OC)cc1)Cc1nc2ccccc2c(=O)[nH]1, Cc1ccc(NC(=O)c2c(C)noc2-c2snnc2C)cc1, COC(=O)c1sc(C(C)(C)C)cc1CS(=O)(=O)c1ccc(Cl)cc1, CCc1ccc(NC(=O)COC(=O)CCCC2=NS(=O)(=O)c3ccccc3N2)cc1, CCn1c(-c2ccccc2Cl)nn(CC(=O)Nc2ccccc2OC)c1=S, C[C@@H]1CCCCO[C@@H](CN(C)C)[C@@H](C)CN([C@@H](C)CO)C(=O)c2cc(NC(=O)Nc3cccc4ccccc34)ccc2O1, CC(C)CNc1nc(S(=O)(=O)c2ccccc2)c(Cl)s1, Cc1ccc(-c2nc(CN3CCCCC3c3cccc(F)c3)c(C)o2)o1 (stereo not drawn), CCOC(=O)c1c(C)nsc1NCc1ccccc1, CC(C)CN1C(=O)c2ccc(C(=O)Nc3ccncc3)cc2C1=O, COc1cccc(C(NC(C)=O)c2nc(-c3ccccc3OC)cs2)c1 (stereo not drawn), Cc1cccc(-c2ccc([C@H]3[C@H]4CN(S(=O)(=O)c5ccccc5C)CCCCN4[C@H]3CO)cc2)c1, CC(=O)Nc1cccc(NC(=O)CSc2ccc(-c3cccnc3)nn2)c1, CCOC(=O)c1cc(-c2ccc(OC)cc2)n[nH]1, CCN(CC)CCN(C(=O)c1ccc2c(c1)OCCO2)c1nc2c(Cl)cccc2s1, CN(C)Cc1nc2ccccc2c(=O)n1Cc1nc(-c2cccc([N+](=O)[O-])c2)cs1, COc1cccc(NC(=O)COC(=O)Cc2ccccc2[N+](=O)[O-])c1, CCOC(=O)Cc1nnc(NC(=O)CSc2nc3ccccc3[nH]2)s1, O=C(O)CCCCCCCCc1cn(CC2CCCCC2)nn1, O=C(Nc1ccncc1)c1ccc(S(=O)(=O)Nc2ccccc2)cc1
